Data: PubChem BioAssay AID1159580 (chemical genetic matrix, 2015)
The whole screen tested about 5,500 compounds, of which about 2,000 (36%) were called active. Another 18% or so got no clear call; they are omitted. No stated cut-off is given here; in the data, active means normalized growth mostly below about 0.91 (no sharp cut-off); inconclusive means no clear call, values can overlap the other calls; inactive means mostly above about 0.92. Some of the results follow.

Test: chemical genetic growth profiling, strain panel (AID 1159580);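 further: tested at 20 µM; growth read once vehicle control cultures reached saturation at 30 °C; 1 = growth at the plate median or of vehicle wells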
Settings: growth OD

Measured: normalized growth

CCOC(=O)C(Cc1ccc(O)cc1)NC(C)=O (configuration not stated)
inactive: S. cerevisiae deletion strains, locus YJR075W, strain HOC1, stronger effect = lower value 1.01 | S. cerevisiae deletion strains, locus YKL009W, strain mrt4, stronger effect = lower value 0.996 | S. cerevisiae deletion strains, locus YKL068W, stronger effect = lower value 1 | S. cerevisiae deletion strains, locus YKL085W, strain MDH1 (second series), stronger effect = lower value 1 | S. cerevisiae deletion strains, locus YKL085W, strain MDH1, stronger effect = lower value 1 | S. cerevisiae deletion strains, locus YKL160W, strain elf1, stronger effect = lower value 1.02 | S. cerevisiae deletion strains, locus YKL190W, strain CNB1, stronger effect = lower value 1.01 | S. cerevisiae deletion strains, locus YKR001C, strain vps1, stronger effect = lower value 0.995 | S. cerevisiae deletion strains, locus YKR026C, strain gcn3, stronger effect = lower value 1 | S. cerevisiae deletion strains, locus YKR091W, strain srl3, stronger effect = lower value 1 | S. cerevisiae deletion strains, locus YLL001W, strain dnm1, stronger effect = lower value 1.01 | S. cerevisiae deletion strains, locus YLL026W, stronger effect = lower value 0.997 | S. cerevisiae deletion strains, locus YLL041C, strain sdh2, stronger effect = lower value 1 | S. cerevisiae deletion strains, locus YLR027C, strain aat2, stronger effect = lower value 1 | S. cerevisiae deletion strains, locus YLR039C, strain RIC1, stronger effect = lower value 1.03 | S. cerevisiae deletion strains, locus YLR058C, strain SHM2, stronger effect = lower value 1.02 | S. cerevisiae deletion strains, locus YLR102C, strain apc9, stronger effect = lower value 1.01 | S. cerevisiae deletion strains, locus YLR113W, strain HOG1, stronger effect = lower value 1.01 | S. cerevisiae deletion strains, locus YLR221C, strain rsa3, stronger effect = lower value 0.987 | S. cerevisiae deletion strains, locus YLR258W, strain gsy2, stronger effect = lower value 1.01 | S. cerevisiae deletion strains, locus YLR262C, strain YPT6 (second series), stronger effect = lower value 0.968 | S. cerevisiae deletion strains, locus YLR262C, strain YPT6, stronger effect = lower value 1.01 | S. cerevisiae deletion strains, locus YLR268W, strain sec22, stronger effect = lower value 1.01 | S. cerevisiae deletion strains, locus YLR320W, strain mms22, stronger effect = lower value 0.994 | S. cerevisiae deletion strains, locus YLR330W, strain CHS5, stronger effect = lower value 1.01 | S. cerevisiae deletion strains, locus YLR342W, strain FKS1 (second series), stronger effect = lower value 1.07 | S. cerevisiae deletion strains, locus YLR342W, strain FKS1, stronger effect = lower value 1.01 | S. cerevisiae deletion strains, locus YLR357W, strain rsc2, stronger effect = lower value 1.01 | S. cerevisiae deletion strains, locus YLR370C, strain arc18, stronger effect = lower value 1 | S. cerevisiae deletion strains, locus YLR371W, strain rom2, stronger effect = lower value 1.02 | S. cerevisiae deletion strains, locus YLR384C, strain iki3, stronger effect = lower value 1 | S. cerevisiae deletion strains, locus YLR418C, strain cdc73, stronger effect = lower value 1 | S. cerevisiae deletion strains, locus YML016C, strain PPZ1, stronger effect = lower value 1.01 | S. cerevisiae deletion strains, locus YML032C, strain rad52, stronger effect = lower value 0.989 | S. cerevisiae deletion strains, locus YML120C, strain ndi1, stronger effect = lower value 1.01 | S. cerevisiae deletion strains, locus YML124C, strain tub3, stronger effect = lower value 0.999 | S. cerevisiae deletion strains, locus YMR058W, strain fet3, stronger effect = lower value 1.01 | S. cerevisiae deletion strains, locus YMR078C, strain ctf18, stronger effect = lower value 1.01 | S. cerevisiae deletion strains, locus YMR125W, strain sto1, stronger effect = lower value 0.995 | S. cerevisiae deletion strains, locus YMR129W, stronger effect = lower value 1.01 | S. cerevisiae deletion strains, locus YMR205C, strain PFK2, stronger effect = lower value 0.997 | S. cerevisiae deletion strains, locus YMR223W, strain ubp8, stronger effect = lower value 0.987 | S. cerevisiae deletion strains, locus YMR231W, strain pep5, stronger effect = lower value 1.01 | S. cerevisiae deletion strains, locus YMR263W, strain SAP30, stronger effect = lower value 1.01 | S. cerevisiae deletion strains, locus YMR307W, strain GAS1, stronger effect = lower value 1.06 | S. cerevisiae deletion strains, locus YNL067W, strain RPL9B, stronger effect = lower value 1.02 | S. cerevisiae deletion strains, locus YNL071W, strain lat1, stronger effect = lower value 1 | S. cerevisiae deletion strains, locus YNL128W, strain TEP1, stronger effect = lower value 1.02 | S. cerevisiae deletion strains, locus YNL153C, strain GIM3, stronger effect = lower value 1.01 | S. cerevisiae deletion strains, locus YNL183C, strain NPR1, stronger effect = lower value 0.879 | S. cerevisiae deletion strains, locus YNL209W, strain ssb2, stronger effect = lower value 0.996 | S. cerevisiae deletion strains, locus YNL233W, strain BNI4, stronger effect = lower value 1.01 | S. cerevisiae deletion strains, locus YNL248C, strain rpa49, stronger effect = lower value 0.999 | S. cerevisiae deletion strains, locus YNL250W, strain rad50, stronger effect = lower value 0.992 | S. cerevisiae deletion strains, locus YNL271C, strain bni1, stronger effect = lower value 0.993 | S. cerevisiae deletion strains, locus YNL298W, strain CLA4, stronger effect = lower value 1.01 | S. cerevisiae deletion strains, locus YNL307C, strain MCK1, stronger effect = lower value 1 | S. cerevisiae deletion strains, locus YNL322C, strain KRE1 (second series), stronger effect = lower value 1.05 | S. cerevisiae deletion strains, locus YNL322C, strain KRE1, stronger effect = lower value 1.01 | S. cerevisiae deletion strains, locus YNR049C, strain mso1, stronger effect = lower value 1.02 | S. cerevisiae deletion strains, locus YNR052C, strain pop2, stronger effect = lower value 0.993 | S. cerevisiae deletion strains, locus YOL006C, strain TOP1, stronger effect = lower value 1.06 | S. cerevisiae deletion strains, locus YOL012C, strain htz1 0.841 | S. cerevisiae deletion strains, locus YOL147C, strain pex11, stronger effect = lower value 0.997 | S. cerevisiae deletion strains, locus YOR001W, strain rrp6, stronger effect = lower value 0.949 | S. cerevisiae deletion strains, locus YOR061W, strain CKA2, stronger effect = lower value 1.02 | S. cerevisiae deletion strains, locus YOR069W, strain VPS5, stronger effect = lower value 1.01 | S. cerevisiae deletion strains, locus YOR070C, strain gyp1, stronger effect = lower value 1 | S. cerevisiae deletion strains, locus YOR080W, strain dia2, stronger effect = lower value 1.01 | S. cerevisiae deletion strains, locus YOR083W, strain WHI5, stronger effect = lower value 1.03 | S. cerevisiae deletion strains, locus YOR106W, strain vam3, stronger effect = lower value 1.04 | S. cerevisiae deletion strains, locus YOR136W, strain idh2, stronger effect = lower value 0.989 | S. cerevisiae deletion strains, locus YOR144C, strain elg1, stronger effect = lower value 1.01 | S. cerevisiae deletion strains, locus YOR184W, strain ser1, stronger effect = lower value 1.01 | S. cerevisiae deletion strains, locus YOR231W, strain MKK1, stronger effect = lower value 0.971 | S. cerevisiae deletion strains, locus YOR265W, strain rbl2, stronger effect = lower value 1 | S. cerevisiae deletion strains, locus YOR270C, strain vph1, stronger effect = lower value 1 | S. cerevisiae deletion strains, locus YOR290C, strain snf2, stronger effect = lower value 1.03 | S. cerevisiae deletion strains, locus YOR316C, strain cot1, stronger effect = lower value 1.02 | S. cerevisiae deletion strains, locus YPL051W, strain arl3, stronger effect = lower value 1.03 | S. cerevisiae deletion strains, locus YPL055C, strain LGE1, stronger effect = lower value 1.01 | S. cerevisiae deletion strains, locus YPL078C, strain atp4, stronger effect = lower value 1.02 | S. cerevisiae deletion strains, locus YPL106C, strain sse1, stronger effect = lower value 1.03 | S. cerevisiae deletion strains, locus YPL240C, strain hsp82, stronger effect = lower value 1 | S. cerevisiae deletion strains, locus YPL241C, strain CIN2, stronger effect = lower value 1.01 | S. cerevisiae deletion strains, locus YPL256C, strain CLN2, stronger effect = lower value 0.93 | S. cerevisiae deletion strains, locus YPR119W, strain clb2, stronger effect = lower value 1.01 | S. cerevisiae deletion strains, locus YPR141C, strain kar3, stronger effect = lower value 0.995 | S. cerevisiae deletion strains, locus YPR163C, strain tif3, stronger effect = lower value 1 | S. cerevisiae deletion strains, locus YPR167C, strain met16, stronger effect = lower value 1 | S. cerevisiae deletion strains, strain wtn01, stronger effect = lower value 1.01 | S. cerevisiae strains, strain wild type, stronger effect = lower value 1.01
